# In PubChem BioAssay AID1274 (Emory University Molecular Libraries Screening Center, 2008):
# Hit rate of the full screen: of about 220,000 compounds, about 1,100 (0.5%) were called active.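 The calls were made as follows: active = inhibition above about 30% (limit read from the data); inactive = the rest.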 The sample as a whole holds a higher share of actives than the screen did.
# Biological target: Neutrophil cytosol factor 1 (Homo sapiens) (UniProt P14598)
# Assay: p47phox/p22phox peptide binding inhibitors, primary screen, biochemical, uHTS, NADPH oxidase regulatory subunit (AID 1274);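 also: 0% = p47phox with labelled peptide and 100% = labelled peptide alone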
# Conditions: fluorescence polarization, 2 h, at 24.7 µM, stronger effect = higher value
# Neutrophil cytosol factor 1 (Homo sapiens), sequence (P14598 whole entry, looked up): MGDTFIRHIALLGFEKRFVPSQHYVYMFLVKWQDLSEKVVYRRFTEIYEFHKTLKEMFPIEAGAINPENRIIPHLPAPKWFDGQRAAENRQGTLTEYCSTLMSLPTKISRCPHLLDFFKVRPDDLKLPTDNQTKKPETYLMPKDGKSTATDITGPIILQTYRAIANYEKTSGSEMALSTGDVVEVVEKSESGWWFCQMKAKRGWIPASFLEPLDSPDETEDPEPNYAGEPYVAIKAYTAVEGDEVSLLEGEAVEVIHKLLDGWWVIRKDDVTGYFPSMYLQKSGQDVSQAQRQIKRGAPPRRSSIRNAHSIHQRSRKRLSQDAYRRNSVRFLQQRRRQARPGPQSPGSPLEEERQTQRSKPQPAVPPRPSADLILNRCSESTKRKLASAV
row,SMILES,inhibition
1,Cn1c(C(=O)O)ccc1S(=O)(=O)N(Cc1ccccc1)Cc1ccccc1,0.4% (inactive)
2,O=C(CN1C(=O)/C(=C\c2ccc(C(F)(F)F)cc2)Sc2ccccc21)NCc1ccco1,-2.69% (inactive)
3,O=S1(=O)CC/C(=N\Nc2ccc(F)cc2)c2ccsc21,-3.38% (inactive)
4,CCOC(=O)c1ccc(S(=O)(=O)N(CCO)Cc2cc3cc(OC)c(OC)cc3[nH]c2=O)cc1,-9.36% (inactive)
5,CCOC(=O)N1CCN(C(c2cccnc2)c2ccc3cccnc3c2O)CC1 (configuration not stated),6.02% (inactive)
6,COCCn1c(SCC(=O)Nc2cc(OC)ccc2OC)nc2c(c1=O)SC(C)C2 (configuration not stated),-1.72% (inactive)
7,Cc1ccc(C)c2[nH]c(=O)c(CN(Cc3cccnc3)C(=S)NCc3ccco3)cc12,40.3% (active)
8,CC(C)Oc1ccc(C(=O)Nc2cc(=O)n(C)c(=O)n2C)cc1,-14% (inactive)
9,O=C(c1cnn2ccccc12)N1CCc2ccccc21,-1.85% (inactive)
10,O=C(Nc1ccccc1N1CCOCC1)c1csc2c1CCCC2,-2.28% (inactive)
11,COc1ccccc1C1/C(=C(/O)c2ccc(OC(C)C)cc2)C(=O)C(=O)N1c1cc(C)on1 (configuration not stated),54.4% (active)
12,CC(=O)OCc1cc(=O)n(C)c(=O)n1C,38.7% (active)
13,O=c1[nH]c(=S)[nH]c2[nH]c(=S)[nH]c12,32.1% (active)
14,COC(C[C@@H](O)[C@H](C)[C@H](O)COCc1ccccc1)OC,-7.85% (inactive)
15,CC(=O)Oc1ccccc1C(=O)Nc1ncc([N+](=O)[O-])s1,-3.91% (inactive)
16,CN1/C(=C\C(=O)c2cccnc2Cl)C(C)(C)c2ccccc21,-37.8% (inactive)
17,CN1CCN(CCCCOc2ccccc2-c2ccccc2)CC1,-0.29% (inactive)
18,CCc1ccc[n+](-c2nc([O-])sc2C=O)c1,-6.22% (inactive)
19,COc1ccc(C)cc1NC(=O)c1ccc(-c2ccc(C(C)=O)cc2)o1,-8.08% (inactive)
20,COc1ccc(N2CC(C)Cn3c2nc2c3c(=O)n(Cc3ccccc3F)c(=O)n2C)c(OC)c1 (configuration not stated),58.5% (active)
21,Cc1ccnc(-n2sc3ccccc3c2=O)n1,35% (active)

row,SMILES,inhibition
1,Oc1ccc2ccccc2c1C=Nc1ccccc1,-17.1% (inactive)
2,CCCSc1ncccc1C(=O)O,-1.29% (inactive)
3,Cc1ccccc1Nc1scc(-c2ccc(Br)cc2)[n+]1-c1ccccc1C,-1.63% (inactive)
4,Cc1ccnc(Nc2nc3ccccc3s2)n1,-4.23% (inactive)
5,CCOC(=O)C1CCN(c2ncnc3c2c(-c2ccccc2)cn3-c2ccc(C)cc2)CC1,-0.04% (inactive)
6,c1csc(-c2nnc(COc3ncnc4sccc34)o2)c1,-9.61% (inactive)
7,CCOC(=O)Cn1c(=O)oc2cc(S(=O)(=O)NCC3CCCO3)ccc21 (configuration not stated),-8.76% (inactive)
8,CN1CCC(=NNC(=O)CN(c2cccc(Cl)c2)S(C)(=O)=O)CC1,6.83% (inactive)
9,COCCN1C=C2C(=O)C(C)(OC(=O)C3CCCC3)C(=O)C=C2C=C1c1ccsc1 (configuration not stated),0.87% (inactive)
10,O=C1CN(C(=O)CN2C(=O)NC3(CCCCC3)C2=O)c2ccccc2N1,-8.11% (inactive)
11,CCNC(=O)COC(=O)CCNC(=O)c1cccc(C)c1,-7.35% (inactive)
12,CCN(CC)CCCN=Cc1c(O)n(-c2ccc(C)cc2)c(=O)c2ccccc12,111% (active)
13,Cc1ccc(Nc2nc(Cl)c(C=O)s2)cc1,-45% (inactive)
14,O=C(CSc1ccc2nnc(-c3ccccc3)n2n1)N1CCCc2ccccc21,9.14% (inactive)
15,CCOC(=O)N1CCC(NC(=O)C(NS(=O)(=O)c2ccc3c(c2)CCN3C(=O)CC)C(C)C)CC1 (configuration not stated),2.67% (inactive)
16,CC(C)Oc1ccc(CC(=O)NNC(=S)Nc2ccc(Br)cc2)cc1,-4.65% (inactive)
17,Cc1cccc(N2CC(C)Cn3c2nc2c3c(=O)n(CC(=O)OCc3ccccc3)c(=O)n2C)c1 (configuration not stated),-39.9% (inactive)
18,COc1ccc(-c2noc(-c3cccc(OC)c3OC)n2)cc1OC,-9.37% (inactive)
19,O=C(Nc1ccc(S(=O)(=O)Nc2ncccn2)cc1)c1cncc(Br)c1,-1.88% (inactive)
20,Cc1cc(=O)[nH]c(SCC(=O)N2c3ccccc3CC2C)n1 (configuration not stated),42.8% (active)
21,COCCOC(=O)c1sc(=S)n(CCOC)c1N,46.2% (active)

row,SMILES,inhibition
1,CCNc1ccc(C(=O)OCC(=O)N2c3ccccc3NC(=O)C2(C)C)cc1[N+](=O)[O-],-6.42% (inactive)
2,O=c1[nH]n(-c2ccc([N+](=O)[O-])cc2)c(=O)c2ccccc12,43.7% (active)
3,Cc1cc(-c2nc(C)c(-c3nnc(SCC(=O)Nc4ccccc4)n3C)s2)no1,-5.21% (inactive)
4,CC(=O)NCCn1c(SCC(=O)Nc2ccc(C)cc2)nc2ccccc2c1=O,1.49% (inactive)
5,Cc1ccc(OCC(=O)Nc2ccc(S(=O)(=O)Nc3ccccn3)cc2)cc1,5.31% (inactive)
6,COc1ccccc1C1/C(=C(/O)c2ccc(C)cc2)C(=O)C(=O)N1Cc1ccco1 (configuration not stated),-0.55% (inactive)
7,COc1ccc(/C=N/n2nnnc2N)cc1OC,31.6% (active)
8,CCc1ccc(NC(=O)CN2C(=O)CSC2=O)cc1,1.09% (inactive)
9,O=C(NCc1ccccn1)c1c(O)c2c([nH]c1=O)CCCC2,-12.3% (inactive)
10,CC1CC(NC(=O)/C(C#N)=C/c2ccc[nH]2)CC(C)(C)C1 (configuration not stated),-2.3% (inactive)
11,Cc1ccc(-c2cc(C(=O)NCc3cn(C)nc3C)c3cc(Br)ccc3n2)cc1,31.9% (active)
12,COc1ccc(NC(=O)CCN2CCCC2)c(OC)c1,-2.15% (inactive)
13,Cc1ccc(-c2nn(-c3cccc(F)c3)cc2CNCCc2ccncc2)o1,-21.2% (inactive)
14,Cc1cc(N2C(=O)C(=O)/C(=C(/O)c3ccc(Cl)cc3)C2c2cccc(Br)c2)no1 (configuration not stated),-12.5% (inactive)
15,CCN(CC(=O)NCCc1ccccc1)S(=O)(=O)c1ccccc1,-6.19% (inactive)
16,CC1=NN(C(=O)c2ccccc2Br)C(O)(c2cccnc2)C1 (configuration not stated),1.24% (inactive)
17,Cc1ccc2[nH]c3c(=O)n(Cc4ccccn4)cnc3c2c1,-18.3% (inactive)
18,Cc1cc(C)c2nc(-c3ccco3)cc(C(=O)O)c2c1,-9.96% (inactive)
19,O=P(O)(CN1CCCCCC1)C1Cc2ccccc2C1,-16.2% (inactive)
20,Cc1ccc(S(=O)(=O)NNC(=S)NC(C)(C)C)cc1,-8.25% (inactive)
